From PubChem BioAssay (EPA / NIEHS) come the findings set out here.

In general, AC50 refers to the concentration at which the activity in the assay is half-maximal.

Read-out in assay [1]: C-C motif chemokine 2 (Homo sapiens) (UniProt P13500)
Briefly: BSK_KF3CT_MCP1: BioMAP Diversity Plus: KF3CT Assay for Monocyte Chemoattractant Protein 1 (MCP1/CCL2) Biomarker Activity (AID 2283073). The conditions noted are these: primary human keratinocytes with fibroblasts; actives raise or lower the signal. Summed up: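 KF3CT skin co-culture (keratinocytes/foreskin fibroblasts), 24 h post-dose; MCP-1 by ELISA; gain/loss of signal fit bidirectionally vs DMSO baseline.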

Read-out in assay [2]: urokinase plasminogen activator (uPA), PLAU (gene 5328)
Briefly: BSK_KF3CT_uPA: BioMAP Diversity Plus: KF3CT Assay for urokinase plasminogen activator (uPA) Biomarker Activity (AID 2283075). The settings on record: primary human keratinocytes with fibroblasts; actives raise or lower the signal. Summed up: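 Human keratinocyte plus foreskin fibroblast primary co-culture exposed to chemical for 24 h. uPA levels were quantified by ELISA, and activity was fitted bidirectionally against a DMSO negative-control baseline.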

Read-out in assay [3]: CD40, CD40 (gene 958)
Briefly: BSK_LPS_CD40: BioMAP Diversity Plus: LPS Assay for CD40 Biomarker Activity (AID 2283076). The conditions noted are these: primary human HUVEC with PBMC; actives raise or lower the signal. Summed up:
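ELISA readout of CD40 in HUVEC/PBMC co-culture (BSK_LPS system), 24 h post-dosing; bidirectional curve fit, DMSO baseline; parallel SRB total-protein staining for cytotoxicity.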

Read-out in assay [4]: E-selectin (Homo sapiens) (UniProt P16581)
The assay is described as follows: BSK_LPS_Eselectin: BioMAP Diversity Plus: LPS Assay for Eselectin Biomarker Activity (AID 2283077). The conditions noted are these: primary human HUVEC with PBMC; actives raise or lower the signal. Summed up:
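ELISA readout of E-selectin, 24 h post-dose, HUVEC + PBMC co-culture (LPS system). Gain or loss of signal vs DMSO baseline, bidirectional fit.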

Read-out in assay [5]: Interleukin-8 (IL8), CXCL8 (gene 3576)
The assay is described as follows: BSK_LPS_IL8: BioMAP Diversity Plus: LPS Assay for Interleukin-8 (IL8) Biomarker Activity (AID 2283078). The conditions noted are these: primary human HUVEC with PBMC; actives raise or lower the signal. Summed up: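 HUVEC + PBMC co-culture, LPS-activated; test chemicals dosed, IL-8 read by ELISA at 24 h. Bidirectional curve fit vs DMSO baseline (gain or loss of signal).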

A short description of assay [6]: BSK_LPS_SRB: Viability Assessment in the BioMAP Diversity Plus: LPS Assay (AID 2283079).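 Further: total protein by sulforhodamine B absorbance as a cytotoxicity measure; measured one day after compound addition; fitted in both directions against DMSO so loss or gain of signal counts.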 The settings on record: primary human HUVEC with PBMC. Summed up:
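HUVEC + PBMC co-culture, LPS-stimulated; compound 24 h. 10% TCA fix, 0.1% SRB stain, A560. Bidirectional fit vs DMSO.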

Read-out in assay [7]: Interleukin-1 alpha (IL1a), IL1A (gene 3552)
The assay is described as follows: BSK_LPS_IL1a: BioMAP Diversity Plus: LPS Assay for Interleukin-1 alpha (IL1a) Biomarker Activity (AID 2283080). The conditions noted are these: primary human HUVEC with PBMC; actives raise or lower the signal. Summed up: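 HUVEC/PBMC co-culture, LPS system; 24 h after dosing; IL-1a by ELISA; gain or loss of signal fitted bidirectionally vs DMSO baseline.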

Read-out in assay [8]: Monocyte Chemoattractant Protein-1 (MCP1), CCL2 (gene 6347)
The assay is described as follows: BSK_LPS_MCP1: BioMAP Diversity Plus: LPS Assay for Monocyte Chemoattractant Protein-1 (MCP1) Biomarker Activity (AID 2283081).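 On AC50: secreted MCP-1 protein quantified by ELISA in culture supernatant.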 The conditions noted are these: primary human HUVEC with PBMC; actives raise or lower the signal. In short, it runs like this:
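ELISA read-out of MCP-1 after 24 h chemical dosing of a human umbilical vein endothelial cell/peripheral blood mononuclear cell co-culture stimulated with LPS. Gain or loss of signal fitted relative to DMSO controls.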

A short description of assay [9]: BSK_LPS_PGE2: BioMAP Diversity Plus: LPS Assay for Prostaglandin E2 (PGE2) Biomarker Activity (AID 2283082). The settings on record: primary human HUVEC with PBMC; actives raise or lower the signal. In short, it runs like this: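 HUVEC plus human PBMC co-culture stimulated with LPS; secreted PGE2 quantified by ELISA 24 h after chemical dosing. Activity fitted bidirectionally against DMSO baseline; parallel SRB staining (0.1% SRB after 10% TCA fixation, 560 nm) flags overt cytotoxicity.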

Read-out in assay [10]: Macrophage colony-stimulating factor (MCSF), CSF1 (gene 1435)
Briefly: BSK_LPS_MCSF: BioMAP Diversity Plus: LPS Assay for Macrophage colony-stimulating factor (MCSF) Biomarker Activity (AID 2283083). The conditions noted are these: primary human HUVEC with PBMC; actives raise or lower the signal. In short, it runs like this:
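HUVEC + PBMC co-culture (human primary), 24 h post-dose; M-CSF by ELISA; gain/loss of signal fitted bidirectionally vs DMSO baseline.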

Read-out in assay [11]: Tissue Factor, F3 (gene 2152)
The assay is described as follows: BSK_LPS_TissueFactor: BioMAP Diversity Plus: LPS Assay for Tissue Factor Biomarker Activity (AID 2283084). The settings on record: primary human HUVEC with PBMC; actives raise or lower the signal. In short, it runs like this: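 HUVEC/PBMC co-culture, LPS-activated; CD142 ELISA read 24 h post-dose; bidirectional curve fit vs DMSO negative control.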

Read-out in assay [12]: Tumor necrosis factor (Homo sapiens) (UniProt P01375)
The assay is described as follows: BSK_LPS_TNFa: BioMAP Diversity Plus: LPS Assay for Tumour Necrosis Factor alpha (TNFa) Biomarker Activity (AID 2283085). The settings on record: primary human HUVEC with PBMC; actives raise or lower the signal. In short, it runs like this: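 Human umbilical vein endothelial cells co-cultured with PBMC and stimulated with LPS. TNFa was measured by ELISA 24 h after chemical dosing, fitted bidirectionally relative to DMSO.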

Read-out in assay [13]: Vascular cell adhesion molecule 1 (VCAM1), VCAM1 (gene 7412)
The assay is described as follows: BSK_LPS_VCAM1: BioMAP Diversity Plus: LPS Assay for Vascular cell adhesion molecule 1 (VCAM1) Biomarker Activity (AID 2283086). The conditions noted are these: primary human HUVEC with PBMC; actives raise or lower the signal. In short, it runs like this: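 Human umbilical vein endothelial cells co-cultured with PBMC and stimulated with LPS; VCAM-1 measured by ELISA 24 h after dosing. Bidirectional curve fitting against DMSO baseline; cytotoxicity tracked in parallel by SRB total-protein staining.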

Read-out in another assay: CD38, CD38 (gene 952)
Briefly: BSK_SAg_CD38: BioMAP Diversity Plus: SAg Assay for CD38 Biomarker Activity (AID 2283087). The conditions noted are these: primary human HUVEC with PBMC; actives raise or lower the signal. In short, it runs like this: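 Human HUVEC plus PBMC co-culture stimulated with superantigen; CD38 measured by ELISA 24 h after chemical dosing. Fluorescence read-out, bidirectional fit against DMSO; cytotoxicity tracked in parallel by SRB and Alamar Blue.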

Read-out in assay [14]: CD40, CD40 (gene 958)
The assay is described as follows: BSK_SAg_CD40: BioMAP Diversity Plus: SAg Assay for CD40 Biomarker Activity (AID 2283088). The settings on record: primary human HUVEC with PBMC; actives raise or lower the signal. In short, it runs like this: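 HUVEC/PBMC co-culture, 24 h post-dose; CD40 by ELISA, fluorescence intensity; bidirectional fit vs DMSO negative control.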

Read-out in the next assay: CD69, CD69 (gene 969)
The assay is described as follows: BSK_SAg_CD69: BioMAP Diversity Plus: SAg Assay for CD69 Biomarker Activity (AID 2283089).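 On AC50: cell surface CD69 protein quantified by ELISA with fluorescence detection.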 The settings on record: primary human HUVEC with PBMC; actives raise or lower the signal. Summed up: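 Values derive from bidirectional fitting relative to DMSO vehicle. Cells: umbilical vein endothelium plus peripheral blood mononuclear cells, treated 24 h before fluorescent ELISA for CD69.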

Read-out in assay [15]: Monocyte Chemoattractant Protein-1 (MCP1), CCL2 (gene 6347)
The assay is described as follows: BSK_SAg_MCP1: BioMAP Diversity Plus: SAg Assay for Monocyte Chemoattractant Protein-1 (MCP1) Biomarker Activity (AID 2283090). The settings on record: primary human HUVEC with PBMC; actives raise or lower the signal. Summed up:
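MCP-1 levels in the endothelial–PBMC SAg co-culture were quantified by ELISA at 24 h post-dosing; both increases and decreases versus DMSO scored. Cytotoxicity monitored by SRB total protein in parallel cultures.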

Read-out in assay [16]: E-selectin (Homo sapiens) (UniProt P16581)
The assay is described as follows: BSK_SAg_Eselectin: BioMAP Diversity Plus: SAg Assay for Eselectin Biomarker Activity (AID 2283091). The conditions noted are these: primary human HUVEC with PBMC; actives raise or lower the signal. In short, it runs like this:
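E-selectin ELISA readout at 24 h post-dosing in human umbilical vein endothelial cell/PBMC co-culture; gain or loss of signal fitted relative to DMSO baseline.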

Read-out in assay [17]: Monokine induced gamma interferon (MIG), CXCL9 (gene 4283)
The assay is described as follows: BSK_SAg_MIG: BioMAP Diversity Plus: SAg Assay for Monokine induced gamma interferon (MIG) Biomarker Activity (AID 2283092). The conditions noted are these: primary human HUVEC with PBMC; actives raise or lower the signal. In short, it runs like this:
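Values reflect bidirectional fitting of ELISA-measured MIG against DMSO vehicle, taken 24 h after dosing of a co-culture of human umbilical vein endothelial cells and peripheral blood mononuclear cells.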

Active and inactive are the calls of the source. How the source made its calls: active means hit-call score of the fitted dose curve at least 0.9, where 1 is the maximum; inactive means score below 0.9.

E-selectin (Homo sapiens), sequence (P16581 whole entry, looked up): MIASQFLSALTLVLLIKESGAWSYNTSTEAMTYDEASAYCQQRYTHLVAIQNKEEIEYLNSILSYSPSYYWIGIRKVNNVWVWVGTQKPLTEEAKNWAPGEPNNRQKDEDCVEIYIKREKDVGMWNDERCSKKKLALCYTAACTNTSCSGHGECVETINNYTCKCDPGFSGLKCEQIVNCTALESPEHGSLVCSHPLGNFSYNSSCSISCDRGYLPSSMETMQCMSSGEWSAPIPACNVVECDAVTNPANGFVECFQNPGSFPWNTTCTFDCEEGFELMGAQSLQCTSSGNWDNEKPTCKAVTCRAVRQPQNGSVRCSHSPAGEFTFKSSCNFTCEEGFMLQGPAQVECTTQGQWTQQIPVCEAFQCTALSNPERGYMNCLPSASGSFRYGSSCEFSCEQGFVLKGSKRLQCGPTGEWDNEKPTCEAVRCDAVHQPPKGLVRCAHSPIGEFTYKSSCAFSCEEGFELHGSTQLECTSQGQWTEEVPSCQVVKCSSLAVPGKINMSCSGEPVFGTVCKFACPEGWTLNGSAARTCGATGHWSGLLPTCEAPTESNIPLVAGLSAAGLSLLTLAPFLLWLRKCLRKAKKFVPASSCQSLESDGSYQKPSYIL
Tumor necrosis factor (Homo sapiens), sequence (P01375 whole entry, looked up): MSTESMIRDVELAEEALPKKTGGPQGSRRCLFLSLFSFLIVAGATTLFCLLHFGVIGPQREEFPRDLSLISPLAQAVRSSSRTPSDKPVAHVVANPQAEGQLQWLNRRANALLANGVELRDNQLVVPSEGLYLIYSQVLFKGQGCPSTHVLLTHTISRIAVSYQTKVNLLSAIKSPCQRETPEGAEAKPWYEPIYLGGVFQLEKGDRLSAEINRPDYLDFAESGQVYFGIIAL

Turning to `Cc1cc(C2(c3cc(C)c(O)cc3C)OS(=O)(=O)c3ccccc32)c(C)cc1O`, the outcome was “inactive” in [1]; “inactive” in [2]; “inactive” with CD40, CD40 (gene 958) [3]; “inactive” in assay [4]; “inactive” in assay [5]; “inactive” in assay [6]. Moreover, the result in [7], in assay [8], in assay [9], in [10], in assay [11] and in assay [12] was inactive. Besides, the outcome in [13] was “inactive”; in the assay with CD38, CD38 (gene 952), “inactive”; with CD40, CD40 (gene 958) [14] it was “inactive”; with CD69, CD69 (gene 969), “inactive”; in [15], “inactive”; in [16], “inactive”. The result in assay [17] was inactive.

As for `CCc1c(C)cc(N)c(CC)c1N`, the outcome is “inactive” in assay [1]; “inactive” in [2]; “inactive” in the assay with CD40, CD40 (gene 958) [3]; “inactive” in [4]; “inactive” in [5]; “inactive” in assay [6]. The result in assay [7], in assay [8], in assay [9], in assay [10], in assay [11] and in assay [12] was inactive. The outcome in [13] is “inactive”; with CD38, CD38 (gene 952), “inactive”; in the assay with CD40, CD40 (gene 958) [14], “inactive”; with CD69, CD69 (gene 969), “inactive”; in assay [15], “inactive”; in assay [16], “inactive”. The result in [17] was inactive.

With `CCC(=O)OCc1ccccc1`, the outcome in assay [1] is “inactive”; in [2], “inactive”; in the assay with CD40, CD40 (gene 958) [3], “inactive”; in assay [4], “inactive”; in [5] it was “inactive”; in assay [6], “inactive”. Also, the outcome in assay [7], in assay [8], in [9], in assay [10], in assay [11] and in assay [12] was inactive. The outcome is “inactive” in assay [13]; “inactive” with CD38, CD38 (gene 952); “inactive” in the assay with CD40, CD40 (gene 958) [14]; “inactive” in the assay with CD69, CD69 (gene 969); “inactive” in assay [15]; “inactive” in assay [16]. Further, the result in [17] was inactive.

For the molecule `CCCCC/C=C/C=C/C=O`, the AC50 in assay [1] is 32.5 µM (active); in [2], 31.4 µM (active); with CD40, CD40 (gene 958) [3], 20 µM (active); in [4] it was 34.1 µM (active); in assay [5], 32.6 µM (active); in assay [6], 29.7 µM (active). In addition, the half-maximal activity concentration (AC50) in assay [7] was 29.2 µM (active); in assay [8], 33.5 µM (active); in assay [9] it was 25.3 µM (active); in assay [10], 33.2 µM (active); in [11] it was 31.9 µM (active); in [12], 30.8 µM (active). The AC50 in [13] was 30 µM (active); with CD38, CD38 (gene 952) it was 31.7 µM (active); with CD40, CD40 (gene 958) [14] it was 20 µM (active); with CD69, CD69 (gene 969), 30 µM (active); in assay [15] it was 31.2 µM (active); in assay [16] it was 28.3 µM (active). Besides, in assay [17], the half-maximal activity concentration (AC50) was 35.6 µM (active).
